From PubChem
An excerpt weighted towards active compounds, which were near 1.6% of everything screened.
KCNQ2 enhance: KCNQ2 (rat) channel potentiation | B-score at 10 µM | O88943 | 0.54% of 310,000 active | CHO-K1 KCNQ2, FluxOR thallium flux fluorescence; hits give high values;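 active means fluorescence ratio B-score at least 3 SD of library B-scores, with initial fluorescence B-score within 3 of them, cut at about 5.3 in these data; same plate scores as AID 2156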;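 further: B-score of peak minus minimum over baseline fluorescence ratio after K+ and Tl+ stimulus; positive B-score means potentiation of KCNQ2 with more thallium influx and brighter signal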
KCNQ2 block: blocks the rat KCNQ2 potassium channel; B-score at 10 µM; O88943; 1.1% of 310,000 active; CHO-K1 KCNQ2, FluxOR thallium flux, 20 min; hits give low values; AID 2156;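 active means fluorescence ratio B-score at most minus 3 library SDs, with starting brightness B-score within 2 library SDs, cut at about -5.5 in these data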
Hits are given with their value; i = inactive; nt = no result shown.

SMILES	KCNQ2 enhance	KCNQ2 block
Cc1ccc2[nH]cc(CCNC(=O)C3CCCO3)c2c1 (stereo not drawn)	i	i
COc1cccc(C(=O)NC(C)c2ccc(-c3ccccc3)cc2)c1OC (stereo not drawn)	i	-6
C=CCOc1ccc(CN(C)CC(O)COc2ccc(CCC(C)=O)cc2)cc1 (stereo not drawn)	i	i
CCOc1ccc(C(=O)NC(C(=O)NCc2ccccc2OC)C(C)C)cc1 (stereo not drawn)	nt	i
Cc1cc(S(=O)(=O)Nc2ccc(C(=O)NCc3ccncc3)cc2)ccc1F	i	i
CCOc1ccccc1NC(=O)C(OC(=O)c1ccc(O)cc1)c1ccccc1 (stereo not drawn)	nt	i
Cc1ccccc1NS(=O)(=O)c1cc(C(=O)NCCSC2CCCCC2)ccc1C	i	-5.78
COc1ccc(-n2c(CNC(=O)COc3ccc(Cl)cc3Cl)n[nH]c2=S)cc1	nt	i
CCOC(=O)N(NC(=O)C(O)(C(C)C)C(C)C)c1ccccc1	nt	i
COc1ccccc1NC(=O)C(C)OC(=O)C1CC(=O)N(c2ccc3c(c2)OCCO3)C1 (stereo not drawn)	nt	i
O=C(O)c1ccccc1C(=O)OCCCc1ccncc1	i	i
CCCC1c2ccc(C)n2CCN1C(=O)Nc1ccccc1Cl (stereo not drawn)	i	-7.2
O=C(c1cc2cc([N+](=O)[O-])ccc2oc1=O)N1CCN(C2CCCCC2)CC1	i	i
Clc1ccc(OCCSc2ncccn2)c2ccccc12	i	-5.66
CC1CC(NC(=O)CC#N)CC(C)(C)C1 (stereo not drawn)	nt	i
CCOC(=O)N1CCN(C(=O)c2cnn3c(C(F)F)cc(-c4ccc(C)cc4)nc23)CC1	i	i
CCOc1ccccc1CNn1cnnc1	i	i
Cc1cccc(C)c1NC(=O)c1c(-c2ccccc2)noc1C	i	-5.7
C=CCOc1ccc(C(=O)n2cc(C(=O)OC)c3ccccc32)cc1	i	-6.16
O=C(/C=C/c1ccccc1)C1C(=O)c2ccccc2C1=O	5.77	i
CCCOc1ccccc1NC(=O)c1c(-c2ccccc2)noc1C	i	-6.06
O=S(=O)(NC1c2cccc3cccc(c23)C1Sc1ncccn1)c1ccc(Cl)cc1 (stereo not drawn)	i	-6.3
CC(=O)C(Cc1ccccc1)(Cc1ccccc1)C(C)=O	i	i
Cc1ccc(C(=O)NCCCNC(=O)COc2ccc(C)c(C)c2)cn1	nt	i
CCOc1ccc(OCCOC(=O)CN2C(=O)NC3(CCCC3)C2=O)cc1	nt	i
SMILES	KCNQ2 enhance	KCNQ2 block
Clc1cccc(/C=N/Nc2nnc(Cl)c3ccccc23)c1	nt	i
Cc1cc(C)nc(OC(C(=O)O)C(OCc2ccccc2)(c2ccccc2)c2ccccc2)n1 (stereo not drawn)	i	i
C=CCN(c1cccc(C(F)(F)F)c1)S(=O)(=O)c1cccc(C(=O)OCC(=O)NC)c1	i	i
COc1cccc(CNC(=O)C2CCN(c3nnc(N4CCCC4=O)s3)CC2)c1	i	i
COc1ccc(/C=C/C(=O)NC(=S)NCC2CCCO2)cc1 (stereo not drawn)	i	i
Cc1ccc(SCc2nc(N)nc(Nc3ccccc3C)n2)c(C)c1	i	i
COc1c(CC=C(C)C)cc(C2CC(=O)c3c(O)cc(O)cc3O2)cc1CC=C(C)C (stereo not drawn)	i	-5.6
COc1ccc(OC2CCN(S(=O)(=O)c3cccc(F)c3)CC2)cc1	nt	i
Cc1ccc(-c2ccc(/C=N/O)o2)cc1[N+](=O)[O-]	i	i
CC(C)COc1ccc(C(=O)Nc2scc(-c3ccc(Cl)cc3Cl)c2C(N)=O)cc1	i	-7.1
CCn1cc(CCC(=O)NCCc2ccccc2)c2ccccc21	nt	i
O=C(NCc1ccc2c(c1)OCO2)C1CCN(S(=O)(=O)c2cccs2)CC1	i	i
Cc1cccc(C(=O)N2CCCC(N3CCN(c4cccc(Cl)c4)CC3)C2)n1 (stereo not drawn)	i	i
O=C(N/C(=C\c1ccc(Br)cc1)C(=O)N1CCOCC1)c1ccc([N+](=O)[O-])cc1	i	-5.9
Cc1cc(C)nc(/N=C(/NC(=O)Nc2cccc(Cl)c2)Nc2ccccc2)n1	i	-5.8
CCC(C)Sc1ccc(-c2nc3ccc(C)cn3c2NCc2ccccc2)cc1OC (stereo not drawn)	nt	i
CNCc1c(C)nn(-c2ccccc2)c1C	10	i
COc1cccc(C(=O)Nc2cccc3ccccc23)c1OC	i	-6.2
COc1ccc(CCN(C)C(=O)c2cc(-c3ccccc3)nc3ccccc23)cc1OC	nt	i
Cc1oc2c(cc(NS(=O)(=O)c3ccc(F)cc3)c3ccccc32)c1C(=O)O	nt	i
COc1ccc2c(CC(=O)OCC(=O)Nc3sc4c(c3C#N)CCC(C)C4)coc2c1 (stereo not drawn)	i	i
N#CCc1ccc(NC(=O)c2cc(S(=O)(=O)N3CCOCC3)ccc2Cl)cc1	i	i
COc1cc(NC(=O)c2cc(CC(C)C)on2)c(OC)cc1Cl	i	-7.8
Oc1ccc(/C=N/Nc2nc(N3CCCCCC3)nc(N3CCCCCC3)n2)c(O)c1	nt	i
Cc1cc(/C=N/n2cnnc2)c(C)n1-c1ccc(OCc2ccc(F)cc2)cc1	i	-6.2
SMILES	KCNQ2 enhance	KCNQ2 block
CC(Oc1cccc(Cl)c1)C(=O)Nc1ccccc1C(=O)N1CCCCC1 (stereo not drawn)	nt	i
Cc1cccc(C)c1NC(=O)CN(C)C(=O)c1ccccc1OCc1ccc(F)cc1	nt	i
CCOC(=O)c1c(C=O)c(C)n(Cc2ccccc2Cl)c1C	i	-5.8
CCc1ccc(CNC(=O)CCCC(=O)n2nc(C)c3ccccc32)cc1	i	i
Cn1c(=S)[nH]c(=O)c2ncc(=O)[nH]c21	i	i
CCCn1c(C)cc(C(=O)CSc2nc3ccccc3c(=O)n2Cc2ccco2)c1C	i	-6
Cc1ccc2nc(-c3ccccc3)cc(C(=O)NCC3CCCO3)c2c1 (stereo not drawn)	nt	i
CCCc1cc(-c2n[nH]c(=S)n2CC(C)C)cs1	6.37	i
CCCc1nc(SCC(=O)Nc2ccccc2)c2c(=O)n(C)c(=O)n(C)c2n1	i	i
Cc1ccc2nc(SCC(=O)Nc3cc(C)on3)nc(=O)n2c1	i	i
CCOC(=O)CNc1c(-c2ccc(O)cc2)nc2ccccn12	nt	i
CC1(C)Cc2cccc(OCC(=O)N3CCN(c4cccc(Cl)c4)CC3)c2O1	nt	i
NNC(=O)CN1C(=O)Nc2ccc(Cl)cc2C1c1ccccc1 (stereo not drawn)	i	i
Cn1c(CSc2ncccn2)nnc1SCC(=O)N1CCCCCC1	i	i
S=c1nc[nH]c2c1sc1nc(-c3ccccc3)c3c(c12)CCCC3	16	i
CC1(C)Cc2c(cnn2-c2ccc(F)cc2)C(NC(=O)CN2CCCC2=O)C1 (stereo not drawn)	i	i
CCn1c2ccccc2c2cc(NC(=O)C(C)Oc3ccccc3)ccc21 (stereo not drawn)	nt	i
COc1cccc(-n2c(SCC(=O)Nc3sc4c(c3C(N)=O)CCC4)nc3ccccc3c2=O)c1	i	-6.1
COc1ccc(CNC(=O)CN2C(=O)CC(c3ccccc3)=Nc3ccccc32)cc1	nt	i
Cc1ccccc1Cn1c(C(=O)OC(C)C)cc2c1ccn2C	nt	i
OC(c1cc(-c2ccc(Cl)cc2)nc2ccccc12)C1CCCCN1 (stereo not drawn)	i	-7.32
